In the library only some 1.5% were active in any assay of this set; here they are far more common.
PP5 inh: PP5 phosphatase inhibitors, primary screen, biochemical, fluorescence; Serine/threonine-protein phosphatase 5 (Homo sapiens), P53041; purified PP5c, OMFP substrate fluorescence; inhibition, % at 6.7 µM; 320,000 tested, 0.18% active; AID 1987, 2009;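 active = inhibition above the campaign's mean inhibition across all tested compounds plus 3 SD, cut at about 9.5% in these data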
DYRK1A inh: rat Dyrk1A kinase inhibitors, primary screen, biochemical, single point, plate reader | Dual specificity tyrosine-phosphorylation-regulated kinase 1A (Rattus norvegicus), Q63470 | ADP-Glo luminescence, NFATc1 peptide | inhibition, % at 12.5 µM | 310,000 tested, 0.43% active; in the data active = inhibition above about 50%
PP1 inh: PP1-alpha phosphatase inhibitors, primary screen, counter-screen for PP5 inhibitor project, biochemical, fluorescence, OMFP substrate, single point | Serine/threonine-protein phosphatase PP1-alpha catalytic subunit (Homo sapiens), P62136 | purified PP1alpha | inhibition, % at 6.7 µM | 320,000 tested, 0.9% active;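 active = inhibition above the mean inhibition of all tested compounds plus 3 SD, computed separately for each screening campaign, cut at about 15% in these data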
Target sequence (P62136 whole entry, looked up): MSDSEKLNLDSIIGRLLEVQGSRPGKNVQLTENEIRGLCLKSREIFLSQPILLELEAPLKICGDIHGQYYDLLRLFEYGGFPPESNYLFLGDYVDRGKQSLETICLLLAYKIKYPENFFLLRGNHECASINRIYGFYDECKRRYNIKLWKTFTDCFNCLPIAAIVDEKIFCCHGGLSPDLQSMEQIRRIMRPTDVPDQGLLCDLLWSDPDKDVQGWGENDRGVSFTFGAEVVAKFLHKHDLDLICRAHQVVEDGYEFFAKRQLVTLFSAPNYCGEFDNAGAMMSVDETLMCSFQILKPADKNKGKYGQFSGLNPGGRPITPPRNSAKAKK
HIF activator: HIF pathway transcriptional activators, primary screen, cell-based, U2OS HRE-luciferase, luminescence; U2OS HRE-luciferase reporter; normalized: DMSO 0%, desferrioxamine 100%; activation, % at 7.5 µM (by protocol); 300,000 tested, 0.32% active; AID 1910, 2009;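 active = mean activation of at least 10% of the iron chelator positive control signal, with at least half of replicates also reaching 10%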
STK33 kinase inh: inhibitors of purified STK33 kinase, primary screen, biochemical, ADP-Glo luminescence, homogeneous, cell-free | inhibition, % at 10 µM | 320,000 tested, 0.073% active | AID 2661, 2010 | Serine/threonine-protein kinase 33 (Homo sapiens), Q9BYT3 | MBP phosphorylation;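 active = inhibition at or above 25%, using the most active replicate where run in duplicate; inactive = inhibition below 25%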
ADP-Glo artifact: ADP-Glo luciferase interference without Dyrk1A, dose response, artefact control for Dyrk1A inhibitor project, biochemical, luminescence, cherry-pick, set 02 | shares compounds with DYRK1A inh | ADP-Glo luciferase artifact assay, no Dyrk1A | AC50, µM (doses to about 12 µM) | 1,300 tested, under 10 active | AID 588348, 2011;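 active = fitted half-maximal dose AC50 no more than ten times the top valid tested dose, with luminescence dropping as dose rises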
A number is an active result; . = inactive; / = no result given.

SMILES	PP5 inh	DYRK1A inh	PP1 inh	HIF activator	STK33 kinase inh	ADP-Glo artifact
COC(=O)CSc1nc(N)c(C#N)c(C(C)C)c1C#N	.	50	.	.	.	.
COc1cc2c(cc1OC)C(c1ccccc1)N(C(=O)CCl)CC2 (stereo not drawn)	.	.	.	.	.	/
CCC1COCCS(=O)(=O)N1Cc1ccc(C)cc1 (stereo not drawn)	.	.	.	.	.	/
Cc1cc(Nc2ccccc2)nc2cc(O)ccc12	.	74	.	.	.	.
Oc1cccc2c(-c3nn[nH]n3)ccnc12	.	70	.	/	.	.
COc1cccc(-c2noc(N)c2C#N)c1	.	63	.	.	.	.
Cc1ccc2oc(=O)cc(CN3CCOCC3)c2c1	.	.	.	.	.	/
O=C(CN1CCOCC1)Nc1nc2ccc([N+](=O)[O-])cc2s1	.	81	.	.	.	.
COc1cc(-c2cn(S(=O)(=O)c3cccc4nsnc34)nc2N)cc(OC)c1OC	.	83	.	.	.	.
CC(=O)c1cn(CC(=O)NCc2ccco2)c2ccccc12	.	.	.	.	.	/
O=C(NCCc1ccccc1)C(=O)NCC1OCCN1S(=O)(=O)c1ccc(F)cc1 (stereo not drawn)	.	.	.	.	.	/
CSc1nnc(-c2cc3c(-c4ccccc4)nn(C)c3s2)n1C	.	52	.	.	.	.
COc1ccc(CCN(C)C(=O)CCNS(=O)(=O)c2ccccc2C(F)(F)F)cc1OC	.	.	.	/	.	/
O=C(CC(SCCO)c1ccc2c(c1)OCO2)c1ccco1 (stereo not drawn)	.	84	.	.	.	.
CC1(C)Cc2nc3sc4c(SCC(=O)O)ncnc4c3cc2CO1	.	93	.	/	.	.
c1ccc2c(-c3nn[nH]n3)cccc2c1	.	.	.	.	.	/
Cn1c2ccccc2c(=O)c2ccc(C#CC3(N)CCCCC3)cc21	.	58	.	.	.	.
CCOCC(=O)Nc1nc2c(s1)C(=O)CC(C)(C)C2	.	57	.	.	.	.
C=CCOc1ccc(/C=C2\SC(=Nc3cccnc3)NC2=O)cc1	.	61	16	84	.	.
CN(Cc1ccccc1)S(=O)(=O)c1ccc(N2CCCC2=O)cc1	.	/	.	/	.	/
CCS(=O)(=O)c1ncc(Cl)c(C(=O)Nc2ccccc2OC)n1	.	.	.	.	.	/
O=C(N/N=C/c1c(O)ccc2ccccc12)Nc1ccccc1	.	/	.	.	.	/
O=C(C1=C[C@@H](c2ccc(Br)cc2)C[C@@H](OCc2ccc(CO)cc2)O1)N1CCN(Cc2ccccc2)CC1	.	.	.	.	.	/
Cn1nnnc1Sc1ncnc2scc(-c3ccc[nH]3)c12	.	52	.	/	.	.
COc1ccc(CN(C#N)c2nc(SC)nc(N(C)C)n2)cc1	.	/	.	/	.	/
SMILES	PP5 inh	DYRK1A inh	PP1 inh	HIF activator	STK33 kinase inh	ADP-Glo artifact
O=S(=O)(O)c1cccc(N=Nc2c(O)ccc3ccccc23)c1	.	74	.	.	60	.
CCN(CC)c1c([N+](=O)[O-])c(=O)sc2ccccc12	.	53	.	.	.	.
Cc1ccc(NS(=O)(=O)c2cc(C(=O)Nc3cccc([N+](=O)[O-])c3)ccc2C)cc1	.	.	.	.	.	/
C/C(=C\c1ccccc1)C(=O)NCc1ccco1	.	.	.	.	.	/
CC(=O)c1cccc(NC(=O)c2cc(=O)[nH]c3ccc(S(=O)(=O)N4CCOCC4)cc23)c1	/	.	/	/	.	/
COC(=O)C1=C(C)N(CCCC(=O)O)C(=O)NC1c1ccc(Cl)cc1 (stereo not drawn)	.	56	.	.	.	.
O=C1C(Nc2ccc(O)cc2)=C/C(=N/S(=O)(=O)c2cccs2)c2ccccc21	/	70	/	.	/	.
NC1=NC(=O)/C(=C\c2ccc(O)c([N+](=O)[O-])c2)S1	.	79	.	.	.	.
Cc1ccccc1/C=N/Nc1ccnc2cc(Cl)ccc12	.	.	.	.	.	/
CCn1c(CNC(=O)c2ccccc2F)nnc1SCC(=O)Nc1nncs1	.	.	.	.	.	/
C/C(=N\Nc1cc(N2CCOCC2)ncn1)c1ccc(O)cc1	.	.	.	.	.	/
COCCN(CCOC)S(=O)(=O)c1ccc(C(=O)Nc2nnc(CSC)o2)cc1	.	.	.	.	.	/
COc1ccc(OCC(=O)NNC(=O)c2ccccc2OCc2c(C)noc2C)cc1	.	.	.	.	.	/
COc1ccc(CCC(=O)NNC(=O)c2ccccn2)cc1OC	/	.	/	/	/	/
COc1ccc(-c2csc(N=C(N)N)n2)cc1	.	82	.	.	.	.
CCc1ccc2nc3nc(C)cc(C)c3c(N)c2c1	.	.	.	.	.	/
CCOC(=O)C(C#N)=CN1CCNc2ccccc21	/	.	/	/	/	/
N#CCC(=O)N/N=C/c1c2ccccc2cc2ccccc12	/	.	/	.	.	/
CC(/C=N/NC(=O)CNc1n[nH]c(=O)[nH]c1=O)c1ccccc1 (stereo not drawn)	.	.	.	.	.	/
COc1cccc(Nc2ncnc3sc(C)cc23)c1	.	77	.	.	.	.
Cc1noc(NS(=O)(=O)c2ccc(NC(=O)c3oc4ccc(Cl)cc4c3C)cc2)c1C	.	64	.	.	.	.
COc1cccc(Nc2nc(-c3ccc(O)cc3)cs2)c1	.	54	.	.	.	.
COCCN(CCOC)S(=O)(=O)c1ccc(C(=O)Nc2nnc(C)o2)cc1	.	.	.	.	.	/
O=C1C2C(c3ccccc3)CC=CC2[C@H](c2ccoc2)N1Cc1ccccc1 (stereo partly drawn)	.	60	.	.	.	.
COCc1[nH]c(=S)[nH]c(=O)c1C	.	.	.	.	.	/
SMILES	PP5 inh	DYRK1A inh	PP1 inh	HIF activator	STK33 kinase inh	ADP-Glo artifact
COc1ccc2[nH]c3c(c2c1)CCN1C(=O)N([C@@H](C)C(=O)NC2CCN(Cc4ccccc4)CC2)C(=O)[C@]31C	.	.	.	.	.	/
Cc1nn(-c2cccc(Cl)c2)c2nc(C(F)(F)F)[nH]c(=O)c12	.	.	.	.	.	/
Cc1nn(C)cc1/C=C/C(=O)c1ccccc1	.	.	.	.	.	/
c1nc2sc3c(c2c2nnnn12)CCCC3	.	50	.	.	.	.
CC(CCc1ccccc1)NC(=O)COC(=O)C1CCC(C(C)(C)C)CC1 (stereo not drawn)	.	.	.	.	.	/
N#Cc1nc(-c2cccs2)oc1NCc1ccccc1Cl	.	51	.	.	.	.

Assay outcomes as filed in PubChem.
